Test results reported in PubChem BioAssay (NCI).
Compounds without any hit were thinned out: in the full panel of roughly 83,000, 20% have a hit.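 Single-concentration screen, 48 h exposure, 96-well plates. Endpoint: percent growth. Below 10 = active.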 The source made the active and inactive calls.

Each compound was assayed on HL-60(TB) leukemia (assay: NCI-60 one-dose screen, 48 h (100 = growth as untreated, 0 = no growth, -100 = all killed)). Settings: 10 µM unless noted.

Question: How did the growth turn out when CCCCNc1nnc(-c2cc(-c3cc4ccccc4o3)nn2-c2ccccc2)o1 was run?
Answer: 86.5% (inactive)

Question: For O=C1Cc2c(sc3c(F)cccc23)C(c2ccccc2[N+](=O)[O-])N1 (stereo not given), which growth is on record?
Answer: 116% (inactive)

Question: COc1cc(CNC(=O)CCCC/C=C/C(C)C)ccc1O was tested. Which growth did it give?
Answer: 91.1% (inactive)

Question: CN(C)c1ccc(/C=C(\C#N)c2nc3ccccc3c(=O)[nH]2)cc1 was tested. Which growth did it give?
Answer: 108% (inactive)

Question: How did the growth turn out when CC1(C)C(=O)/C(=C\c2ccc(C(F)(F)F)cc2)C[C@]2(C)[C@H]3CC[C@@H]4[C@H]5[C@H](C(=O)/C=C/c6ccc(C(F)(F)F)cc6)CC[C@]5(CO)CC[C@@]4(C)[C@]3(C)CC[C@@H]12 was run?
Answer: 92% (inactive)

Question: Which growth does the source give for CCOc1ccccc1C(=O)OCC(=O)Nc1cccc(S(=O)(=O)N(C)C)c1 here?
Answer: 86.2% (inactive)

Question: How did the growth turn out when COc1ccc(C(=O)CSc2nc(-c3cc(OC)ccc3OC)cc(-c3ccc(OC)cc3)c2C#N)cc1 was run?
Answer: 98.3% (inactive)

Question: How did the growth turn out when Nc1nnc(C(=O)c2cnc3n(c2=O)CCCCC3)s1 was run?
Answer: 110% (inactive)

Question: For CN(C)c1ccc(C2CC(c3ccccc3)=NN2/C=C2\SC(=O)NC2=O)cc1 (stereo not given), which growth is on record?
Answer: 84.7% (inactive)

Question: How did the growth turn out when CCCCCCCCCCCCC1CCC(=O)O1 (stereo not given) was run?
Answer: 88.1% (inactive)

Question: For CCO/C=N/C1=C(C#N)C(c2ccc(Cl)cc2)c2c(c3ccc(C)cc3[nH]c2=O)O1 (stereo not given), which growth is on record?
Answer: 88.6% (inactive)

Question: O=C(CSc1nnc(-c2ccc(Cl)cc2)o1)Nc1ccc(C(=O)/C=C/c2ccccc2)cc1 was tested. Which growth did it give?
Answer: 97.1% (inactive)

Question: For O=C(CBr)OCc1ccc([N+](=O)[O-])o1, which growth is on record?
Answer: 118% (inactive)

Question: With Cc1ccc(C)c2c1SC1=NNC(Oc3ccc(Cl)cc3)=C(C#N)C(=N)N12 as the compound, how does the growth read?
Answer: 122% (inactive)

Question: For O=S(=O)(O)c1cccnc1, which growth is on record?
Answer: 61.8% (inactive)

Question: For CCOC(CNC(=O)c1cccc([N+](=O)[O-])c1)OCC, which growth is on record?
Answer: 105% (inactive)

Question: For COc1cc(NCC(C)(O)CN(CC(C)C)CC(C)C)c2nc(C)ccc2c1 (stereo not given), which growth is on record?
Answer: 71.4% (inactive)

Question: How did the growth turn out when Nc1ccccc1-c1ccc(-c2ccc(Cl)cc2)c2c1[nH]c1ccccc12 was run?
Answer: 70.9% (inactive)

Question: For CCCCCCCCCC[N+](C)(C)C, which growth is on record?
Answer: -6.93% (active)

Question: How did the growth turn out when O=c1c(/C=C/c2c(O)ccc3ccccc23)nnc2sc(-c3cccc([N+](=O)[O-])c3)nn12 was run?
Answer: 11.2% (inactive)

Question: With CC[C@@H]1NC(=O)[C@H]([C@H](O)[C@H](C)C/C=C/c2ccc(CN3C(=O)CCCC3=O)cc2)N(C)C(=O)[C@H](C(C)C)N(C)C(=O)[C@H](CC(C)C)N(C)C(=O)[C@H](CC(C)C)N(C)C(=O)[C@@H](C)NC(=O)[C@H](C)NC(=O)[C@H](CC(C)C)N(C)C(=O)[C@H](C(C)C)NC(=O)[C@H](CC(C)C)N(C)C(=O)CN(C)C1=O as the compound, how does the growth read?
Answer: 61.3% (inactive)

Question: How did the growth turn out when CC(C)(C)c1ccc(C(=O)Nc2sc3c(c2C#N)CCC(=O)C3)cc1 was run?
Answer: -1.94% (active)

Question: Which growth does the source give for CN(C)C1=NCCN1 here?
Answer: 97.9% (inactive)

Question: With c1ccc2c(c1)Cc1ccccc1N2CCN1CCCCC1 as the compound, how does the growth read?
Answer: 85.1% (inactive)

Question: For COc1cc(C(=O)/C=C/c2sc(Cl)nc2Cl)cc(OC)c1OC, which growth is on record?
Answer: 23.4% (inactive)

Question: Which growth does the source give for CCCc1nc2ccccn2c1Nc1ccc(C(=O)NO)cc1 here?
Answer: 111% (inactive)

Question: With CC(C)N(Cc1ccccc1)c1c(Cl)ssc1=O as the compound, how does the growth read?
Answer: 113% (inactive)

Question: Which growth does the source give for Cc1cc(NC(=O)Nc2cc(Cl)ccc2C)no1 here?
Answer: 88.4% (inactive)

Question: How did the growth turn out when COc1ccc2nc(-c3ccc(-c4noc(-c5ccc(Cl)cc5)n4)cc3)[nH]c2c1 was run?
Answer: 104% (inactive)

Question: Which growth does the source give for C/C(=N\NC(=S)N1CCCC1)c1ccccn1 here?
Answer: -13.4% (active)

Question: Which growth does the source give for Nc1nc(Nc2ccccc2)c2ncn(Cc3ccc4c(c3)OCO4)c2n1 here?
Answer: 25.1% (inactive)

Question: For O=NN(C(=O)NC1CCC(C(=O)O)CC1)C1CCC(C(=O)O)CC1 (stereo not given), which growth is on record?
Answer: 112% (inactive)

Question: COc1cc(-c2nn(C(=O)NS(=O)(=O)c3ccccc3)cc2-c2ccncc2)ccc1Cl was tested. Which growth did it give?
Answer: 98.1% (inactive)

Question: Which growth does the source give for CCOc1ccncc1[N+](=O)[O-] here?
Answer: 103% (inactive)

Question: With O=C(Nc1ccncc1)C(=O)c1cn(S(=O)(=O)c2ccccc2F)c2ccccc12 as the compound, how does the growth read?
Answer: 12.7% (inactive)

Question: Which growth does the source give for CC(O)C(F)(F)C(F)(F)C(F)(F)F (stereo not given) here?
Answer: 101% (inactive)

Question: How did the growth turn out when CCOC(=O)c1c2c(n3ccccc13)C(=O)c1ncccc1C2=O was run?
Answer: -28.8% (active)

Question: Which growth does the source give for CCCCc1c(CCC)c(=N)c2ccccc2n1C here?
Answer: 77% (inactive)

Question: With C#C[C@@]1(O)[C@@H](CO)O[C@@H](n2cc(-c3ccco3)c3c(N)ncnc32)[C@@H]1O as the compound, how does the growth read?
Answer: 89% (inactive)

Question: How did the growth turn out when Cc1nc([P+](c2ccccc2)(c2ccccc2)c2ccccc2)c(Sc2sc(-c3ccccc3)nc2[P+](c2ccccc2)(c2ccccc2)c2ccccc2)o1 was run?
Answer: -17.9% (active)
